Screens deposited in PubChem BioAssay by National Center for Advancing Translational Sciences (NCATS).
The list is not random: actives were taken first. Their share in the collection is about 17%.
TDP1 cell CPT: DT40-hTDP1 cell growth loss with CPT. chicken DT40 Tdp1-/-;hTDP1 cells + 20 nM CPT, ATP luminescence, 48 h. Potency, µM (highest dose often 46.2 µM), for inactives: at the highest dose activity change, negative = growth inhibition, most hits filed as inhibitors. actives 12% (n = 420,000). AID 686979; note: % is set by controls: 0 for no effect and ±100 for the full control effect; nearly all actives have a fitted effect of over 55% in size
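Chicken DT40 Tdp1-/- cells complemented with human TDP1, 400 cells/well, exposed to compounds plus 20 nM camptothecin for at least 48 h at 37 C; viability read as ATP content by CellTiter-Glo luminescence.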
HepG2 tox: kills HepG2 cells in TGF-b inhibitor counter-screen; actives 0.76% (n = 410,000); Potency, µM (top dose mostly 46.1 µM), without a hit: at the top dose activity change, negative = cytotoxicity, most hits filed as cytotoxic; HepG2 CAGA-GFP viability, ATP luminescence, 18 h; AID 588856
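HepG2 CAGA-GFP cells (1000/well, DMEM with 1% FBS) received compound, then TGF-beta at 500 pg/mL final, and were incubated 18 hours at 37 degrees C. Viability was read by CellTiter-Glo luminescence. Media-only wells were set as complete cell-killing and DMSO as no toxicity.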
ATXN2 expr inh: reduces ATXN2 reporter expression in HEK-293 cells; HEK-293 ATXN2-luciferase reporter, luminescence, 24 h; Potency, µM (top dose mostly 57 µM), for the others: at the highest dose activity change, negative = inhibition, most hits filed as inhibitors; AID 1745845; actives 0.72% (n = 360,000); note: % is set by controls: 0 for no effect and ±100 for the full control effect; nearly all actives have a fitted effect of over 55% in size
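qHTS (up to 57 uM final) was run with 24 h compound exposure of reporter cells at 37 °C. Each well was multiplexed: SteadyGlo luminescence measured ATXN2-luciferase expression after a fluorogenic Gly-Phe-AFC viability readout (25 uM final).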
TDP1 cell noCPT: qHTS for Inhibitors of human tyrosyl-DNA phosphodiesterase 1 (TDP1): qHTS in cells in absence of CPT; DT40 Tdp1-/- hTDP1 cells, no CPT, ATP luminescence, 48 h; Potency, µM (titrated, usually from 46.2 µM), inactives show at the top dose activity change, negative = growth inhibition, usual class: inhibitors; actives 15% (n = 420,000); note: % is set by controls: 0 for no effect and ±100 for the full control effect; nearly all actives have a fitted effect of over 55% in size
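DT40 Tdp1-/-;hTDP1 cells, no CPT (DMSO vehicle only), 400 cells/well; compounds pin-transferred; ≥48 hr, 37 °C; CellTiter-Glo 30 min RT dark, luminescence read.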
TGFb inhibitor: inhibitors of TGF-b signaling | HepG2 CAGA-GFP TGF-b/SMAD3 reporter, GFP fluorescence, 18 h; TGF-beta stimulated, 500 pg/mL final | actives 1.2% (n = 410,000) | Potency, µM (series often up to 46.1 µM), for inactives: at the highest dose activity, negative = inhibition, usual class: inhibitors | AID 588855; note: % is set by controls: 0 for no effect and ±100 for the full control effect; nearly all actives have a fitted effect of over 65% in size
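HEPG2 CAGA-GFP cells (1000/well, DMEM with 1% FBS) were pre-incubated 2 h at 37 degrees C, given compound by pin tool, then stimulated with TGF-beta at 500 pg/mL final for 18 h before per-cell GFP fluorescence imaging.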
S2 tox: reduces viability in counter-screen for ATXN expression inhibitors. S2 cells (HEK-293 line with an ATXN2-luciferase reporter) viability, CellTiter-Fluor protease fluorescence, 24 h. Potency, µM (doses to about 56.7 µM), hits mostly cytotoxic. actives 0.49% (n = 400,000). AID 651635; note: nearly all actives have a fitted effect of over 40% in size
Numbers without * were called inactive; i = inactive; u = inconclusive; x = no result shown; ! = a repeat was not active; [ ] = remark or other dose. Calls come from the whole dose curve; as a rule, active = well fitted curve in the direction sought with a large enough effect; inconclusive = small, poorly fitted or top-dose-only effect, or another doubt; inactive = no such curve, though single readings can be large; an effect the other way counts as inactive or inconclusive. Potency is the fitted concentration of half-maximal effect.

SMILES | TDP1 cell CPT | HepG2 tox | ATXN2 expr inh | TDP1 cell noCPT | TGFb inhibitor | S2 tox
CC1=C(C(=O)Nc2ccc(C)cc2C)C(CC(C)C)n2nc(SCc3ccccc3C)nc2N1 (stereo unspecified) | 10µM* | -18% | 2% | 12µM* | -20% | i
Cn1c(CCN2CCN(c3ccccn3)CC2)nc2cc(NC(=O)COc3ccc(Cl)cc3)ccc21 | 18µM* | -17% | u | 4.1µM* | u | u
CN1C(C(=O)c2ccccc2)=C(NC(=O)c2ccccc2Br)c2ccccc2S1(=O)=O | 12µM* | -20% | x | 6.5µM* | -12% | x
Cc1ccc(-n2ncc(C(=O)NCc3ccccn3)c2C2CCN(C(=O)OC(C)(C)C)CC2)cc1C | u | -25% | x | 18µM* | -13% | x
COc1ccc(CN2CCCCC2C(=O)Nc2ccc(OC)c(OC)c2)cc1OC (stereo unspecified) | -3% | 0% | -11% | -17% | -2% | i
CCCCOCCCNC(=O)C[C@@H]1C[C@@]2(C(=O)OCC)CCCC=C2N(Cc2ccc3c(c2)OCO3)C1=O | 6.5µM* | x | -14% | u | x | i
O=c1nc(/C=C/c2cccn2-c2ccc([N+](=O)[O-])cc2)cc(C(F)(F)F)[nH]1 | -37% | -9% | 3% | 0% | -21% | i
COc1cc(CCC(=O)OCC(=O)N2CCc3ccccc32)cc(OC)c1OC | 0% | 3% | 4% | 4% | -6% | i
NC1=NC(=O)/C(=C/C=C/c2cccs2)S1 | -21% | -51% | 74% | u | 0% | u
Cc1ccc(NC(=O)CCc2c(C)nc3c(-c4ccc(F)cc4)c(C)nn3c2C)cc1F | -20% | 5% | 2% | u | -4% | i
O=C(Nc1ccc(Cl)cc1)N1CCN(c2ccccc2)CC1 | u | 5% | 5% | u | -2% | i
COC(=O)C1CCN(C(=O)COC(=O)c2ccc3[nH]c4c(c3c2)CCCC4)CC1 | 13µM* | -12% | 15% | 10µM* | -1% | i
C#Cc1ccc(NC(=O)C2(C)CCN2C(=O)C/C=C/c2ccccc2)cc1 (stereo unspecified) | 16µM* | -18% | 0% | 9.2µM* | -1% | i
CSc1nc2nccc(-c3ccc(Cl)cc3)n2n1 | -6% | 5% | -6% | -12% | 24% | i
N#Cc1c(Nc2ccccc2Cl)s[nH]c1=O | 15µM* | -143% | -11% | 5.2µM* | 0% | i
N#CCCn1c(=O)c(CCc2ccccc2)nc2cnc(N3CCOCC3)nc21 | -3% | x | x | -2% | x | x
COc1ccccc1N1CCN(CCCCOc2c(OC)cccc2OC)CC1 | u | -34% | -22% | -20% | 0% | i
COc1ccc(S(=O)(=O)N2CCCCCC2)cc1C(=O)NCc1ccc(C)cc1 | u | -14% | x | u | -10% | i
CCc1ccc(NC(=O)[C@H](Cc2c[nH]c3ccccc23)NC(=O)[C@@H]2Cc3ccccc3CN2)cc1 | 18µM* | -68% | 3% | u | -2% | i
C(=C1C=c2ccccc2=C1)c1ccc(N=Nc2ccc(C=C3C=c4ccccc4=C3)cc2)cc1 | -8% | -12% | x | -11% | -4% | x
CCn1c(=O)cc(SCC(=O)NCCc2ccc(OC)cc2OC)c2ccccc21 | u | -10% | -11% | 23µM* | 0% | i
Cn1cnc([N+](=O)[O-])c1S(=O)(=O)c1cccc(Cl)c1 | 1.8µM* | -107% | u | 2.3µM* | u | x
Cc1ccc(N=Nc2ccc(O)c3ncccc23)cc1C | 2.3µM* | -14% | -38% | 2.3µM* | 3% | u
COc1ccc(NC(=O)c2c(NCc3cccc(OC)c3)sc3c2CCCC3)cc1 | u | -28% | u | 23µM* | u | u
COc1ccc(C(CNC(=O)C(C)Oc2ccc(Br)cc2)N2CCCCC2)cc1 (stereo unspecified) | 18µM* | -30% | -15% | 21µM* | -27% | i
SMILES | TDP1 cell CPT | HepG2 tox | ATXN2 expr inh | TDP1 cell noCPT | TGFb inhibitor | S2 tox
COc1ccc2oc(-c3ccc(O)cc3)cc(=O)c2c1 | u | x | x | 27µM* | x | x
CCCCn1c(NCc2ccncc2)nc2ccccc21 | -15% | -1% | -3%[11.3 µM] | -17% | 4% | i
COc1cccc2sc3ccc(C#CC4(N)CCCCC4)cc3c(=O)c12 | 16µM* | -98% | -31% | 15µM* | u | u
Cc1cc(-c2ccc(S(=O)(=O)Nc3ccc(C#N)cc3)s2)on1 | -28% | -6% | 14% | 18% | -5% | i
COc1ccccc1C(=O)Nc1ccccc1N1CCOCC1 | u | -2% | -3% | u | 1% | u
O=C(Nc1ccccc1)c1ccc(F)c(S(=O)(=O)N2CCOCC2)c1 | -24% | -7% | 3% | -19% | 1% | i
C#CCNC(=O)C[C@@H]1C[C@@]2(C(=O)OC)CC(C)(C)CC=C2N(CCCCCCCC)C1=O | u | x | x | 16µM* | x | x
CCOC(=O)c1ccc(CN(Cc2ccc(F)cc2)S(=O)(=O)c2ccc(F)c(C(=O)Nc3c(C)cccc3C)c2)cc1 | u | 2% | x | u | 4% | x
COc1ccc(OCc2nnc(SC(C)C(=O)Nc3ccc(N4CCOCC4)cc3)n2C)cc1 (stereo unspecified) | -11% | 1% | 5% | -5% | 25% | i
COc1ccccc1NC(=O)NCc1ccccc1F | u | -1% | 5% | 18% | 12% | i
COc1ccc(NC(=S)Nc2ccc(C)c(Cl)c2)cc1OC | -30% | 7% | -4% | -26% | -17% | i
COc1ccc(C2Nc3ccccc3C(=O)N2Cc2ccccc2)cc1 (stereo unspecified) | u | -9% | -17% | u | -17% | i
C[C@@H]1CN([C@@H](C)CO)C(=O)CCCn2nncc2CO[C@H]1CN(C)C(=O)C1CC1 | 16% | -4% | 5% | 2% | 3% | i
